# Test results: PubChem BioAssay (NCATS)
# “And” between values parts separate entries of the source, which are not always exact repeats. Equal entries are not always repeated. Records with an inconclusive call do not appear. For part of these data: Entries with a potency or affinity are not part of this list. The source made the active and inactive calls.
# Experiments:
# [1] = qHTS profiling of the MIPE4 collection as inhibitors of Plasmodium falciparum (3D7) proliferation (AID 743344; call rule not given here;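 note: scaled between DMSO vehicle wells and 0.29 µM artemisinin as full inhibition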); settings: P. falciparum 3D7 in erythrocytes, SYBR Green DNA fluorescence, 72 h; at 28.5 µM unless noted
# Outline: (§1)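 Erythrocytes infected with P. falciparum (0.3% parasitemia, 2.5% hematocrit) incubated with compounds 72 h at 37 C, 5% CO2. Lysis with saponin/Triton buffer containing SYBR Green I, overnight at room temperature in the dark; DNA fluorescence (485/535 nm) normalised to 0.29 uM artemisinin and DMSO.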
# [2] = qHTS profiling of the MIPE4 collection as inhibitors of Plasmodium falciparum (DD2) proliferation (AID 743345; call rule not given here); settings: P. falciparum Dd2 in erythrocytes, SYBR Green DNA, 72 h; at 28.5 µM unless noted
# Outline: as §1
# [3] = qHTS profiling of the MIPE4 collection as inhibitors of Plasmodium falciparum (DD2) proliferation (Rep 2) (AID 743346; call rule not given here); settings: P. falciparum Dd2 in erythrocytes, SYBR Green DNA, 72 h; at 28.5 µM unless noted
# Outline: as §1
# [4] = qHTS profiling of the MIPE4 collection as inhibitors of Plasmodium falciparum (HB3) proliferation (AID 743347; call rule not given here;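 note: plate controls were DMSO vehicle wells for no effect and artemisinin wells for full effect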); settings: P. falciparum HB3 in erythrocytes, SYBR Green DNA, 72 h; at 28.5 µM unless noted
# Outline: as §1
# [5] = Ebola virus entry assay, blue channel fluorescence
# [6] = Ebola virus entry assay, green fluorescence channel
# [7] = Ebola virus entry assay, ratio channel readout
# [8] = qHTS Assay for Identifying Gametocytocidal Compounds (AID 743244; active = well fitted curve in the direction sought with a large enough effect; an effect the other way counts as inactive or inconclusive; note: potency is the fitted concentration of half-maximal effect;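 for max response: % is set by controls: 0 for no effect and ±100 for the full control effect; actives lower the fluorescent signal which means gametocytes are killed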); settings: P. falciparum 3D7 stage III-V gametocytes, alamarBlue, 72 h; max response: stronger effect = lower value
# Outline: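 Late gametocytes (III–V), P. falciparum 3D7; 72 h drug, then 24 h alamarBlue; resazurin reduction read by fluorescence.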
# [9] = Ebola virus entry assay, blue channel fluorescence; remark: listed apart in the source
# [10] = qHTS assay for small molecule agonists of the antioxidant response element (ARE) signaling pathway measured by Nrf2-dependant transcriptional activity (AID 720636; active = well fitted curve in the direction sought with a large enough effect in the repeat runs; an effect the other way counts as inactive or inconclusive;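 note: HepG2 cells with an ARE-driven luciferase reporter; % of control where 0% means no effect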)
# Outline: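 Reporter gene assay, HepG2 ARE-luc: 16 hr compound, 37 C, 5% CO2; read-out luciferase luminescence.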
# [11] = qHTS assay for small molecule antagonists of the retinoid-related orphan receptor gamma (ROR-gamma) signaling pathway - cell viability counter screen (AID 720652; active = well fitted curve in the direction sought with a large enough effect in the repeat runs; an effect the other way counts as inactive or inconclusive;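 note: series mostly up to about 92 µM; compound exposure lasted 16 hr before ATP read; % is set by controls: 0 for no effect and ±100 for the full control effect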)
# Outline: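 Luminescence from CellTiter-Glo after 30 min at room temperature reported cellular ATP as the cytotoxicity measure. Cells were the CHO reporter line with doxycycline-induced ROR-gamma expression, exposed to compound for 16 hr at 37 C.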
# [12] = qHTS assay for small molecule agonists of the antioxidant response element (ARE) signaling pathway measured by Nrf2-dependant transcriptional activity - cell viability counter screen (AID 720653; active = well fitted curve in the direction sought with a large enough effect in the repeat runs; an effect the other way counts as inactive or inconclusive; note: % is set by controls: 0 for no effect and ±100 for the full control effect); settings: ARE-bla HepG2 viability, CellTiter-Glo ATP luminescence, 16 h; stronger effect = lower value
# Outline: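 ARE-bla HepG2 cells treated with compounds for 16 h at 37C; this counter screen measures viability as intracellular ATP by CellTiter-Glo luminescence after 30 min at room temperature.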
# [13] = qHTS assay for cell viability of HEK293 cells (AID 743288; active = well fitted curve in the direction sought with a large enough effect; an effect the other way counts as inactive or inconclusive; note: % is set by controls: 0 for no effect and ±100 for the full control effect; nearly all actives have a fitted effect of over 50% in size); settings: ATP luminescence (CellTiter-Glo), 18 h, stronger effect = lower value
# Outline: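 Parental HEK293 cells, 2,000 per well, preincubated at least 5 h at 37 C, then exposed to compounds in DMSO for 18 h at 37 C. Viability by CellTiter-Glo ATP luminescence after 30 min at room temperature.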
# [14] = Ebola virus entry assay, ratio channel
compound,measurement,setting,value
Nc1ccn(C[C@@H](CO)OCP(=O)(O)O)c(=O)n1,"parasite growth, % of DMSO control",[1],94% [at 9.64 µM]
same,"parasite growth remaining, % of DMSO control (lower = more inhibition)",[2],103% [at 9.64 µM]
same,"parasite growth, % of control (lower = inhibition)",[3],97.9% [at 9.64 µM]
same,"growth, % of control",[4],81.6% [at 9.64 µM]
same,outcome,[5],inactive
same,outcome,[6],inactive
same,outcome,[7],inactive
Cc1onc(-c2ccccc2)c1C(=O)N[C@@H]1C(=O)N2[C@@H](C(=O)O)C(C)(C)S[C@@H]12,"parasite growth, % of control (lower = inhibition)",[3],92.1%
same,"growth, % of control",[4],82.7%
same,outcome,[5],inactive
same,outcome,[6],inactive
O=P(O)(O)C(O)(Cn1ccnc1)P(=O)(O)O,"parasite growth remaining, % of DMSO control (lower = more inhibition)",[2],90.7% [at 9.64 µM]
same,"growth, % of control",[4],72.4% [at 9.64 µM]
same,outcome,[5],inactive
same,outcome,[6],inactive
same,outcome,[7],inactive
C[C@](O)(CS(=O)(=O)c1ccc(F)cc1)C(=O)Nc1ccc(C#N)c(C(F)(F)F)c1,"parasite growth, % of DMSO control",[1],22%
same,"parasite growth remaining, % of DMSO control (lower = more inhibition)",[2],93.2%
same,"parasite growth, % of control (lower = inhibition)",[3],33.5%
same,"growth, % of control",[4],27.8%
same,outcome,[5],inactive
same,outcome,[6],inactive
same,outcome,[7],inactive
NC[C@H]1O[C@H](O[C@H]2[C@H](O)[C@@H](O[C@H]3O[C@H](CO)[C@@H](O)[C@H](N)[C@H]3O)[C@H](N)C[C@@H]2N)[C@H](O)[C@@H](O)[C@@H]1O,outcome,[6],inactive
CC(C)C[C@H](CN)CC(=O)O,max response,[8],2.29% (inactive)
same,"parasite growth, % of control (lower = inhibition)",[3],89%
same,outcome,[5],inactive
same,outcome,[6],inactive
same,outcome,[7],inactive
O=C(O)[C@H](O)c1ccccc1,outcome,[9],inactive
O=C1Nc2ccc(Cl)cc2C(c2ccccc2Cl)=NC1O (stereo unspecified),max response,[8],16.1% (inactive)
same,outcome,[5],inactive
same,outcome,[6],inactive
same,outcome,[7],inactive
CC(=O)N1CCN(c2ccc(OC[C@H]3CO[C@](Cn4ccnc4)(c4ccc(Cl)cc4Cl)O3)cc2)CC1,max response,[8],0.452% (inactive)
same,"parasite growth remaining, % of DMSO control (lower = more inhibition)",[2],34.2%
same,"parasite growth, % of control (lower = inhibition)",[3],31%
same,outcome,[5],inactive
same,outcome,[6],inactive
same,outcome,[7],inactive
C[C@]12CC[C@@H]3c4ccc(OC(=O)N(CCCl)CCCl)cc4CC[C@H]3[C@@H]1CC[C@@H]2OP(=O)(O)O,max response,[8],0.678% (inactive) and -5.22% (inactive)
same,"parasite growth, % of DMSO control",[1],86.9%
same,"parasite growth remaining, % of DMSO control (lower = more inhibition)",[2],97.1%
same,"parasite growth, % of control (lower = inhibition)",[3],86.3%
same,"growth, % of control",[4],47.6%
same,outcome,[5],inactive
same,outcome,[6],inactive
same,outcome,[7],inactive
CCOC(=O)C1=C[C@@H](OC(CC)CC)[C@H](NC(C)=O)[C@@H](N)C1,"parasite growth, % of DMSO control",[1],91.3%
same,"parasite growth remaining, % of DMSO control (lower = more inhibition)",[2],97.7%
same,"parasite growth, % of control (lower = inhibition)",[3],101%
same,"growth, % of control",[4],98.6%
same,outcome,[5],inactive
same,outcome,[6],inactive
same,outcome,[7],inactive
CC(C)C[C@H]1C(=O)N2CCC[C@H]2[C@]2(O)O[C@](NC(=O)[C@@H]3C=C4c5cccc6[nH]c(Br)c(c56)C[C@H]4N(C)C3)(C(C)C)C(=O)N12,Potency,[8],22.4 µM (active) and 1.26 µM (active)
same,outcome,[5],inactive
same,outcome,[6],inactive
same,outcome,[7],inactive
COc1ccc2c(c1)C13CCCC[C@@H]1C(C2)N(C)CC3 (stereo partly specified),max response,[8],7.6% (inactive)
same,outcome,[5],inactive
same,outcome,[6],inactive
same,outcome,[7],inactive
O=C1[O][Bi][O]c2ccccc21,outcome,[5],inactive
same,outcome,[7],inactive
Clc1ccc2c(c1)C(c1ccccc1)=NCc1nncn1-2,max response,[8],5.88% (inactive)
same,outcome,[5],inactive
same,outcome,[6],inactive
same,outcome,[7],inactive
CCCC(C)(COC(N)=O)COC(N)=O,outcome,[10],inactive
same,outcome,[11],inactive
same,max response,[12],2.78% (inactive) and -4.68% (inactive)
same,max response,[8],-2.61% (inactive)
same,max response,[13],2.5% (inactive) and 7.62% (inactive)
same,outcome,[6],inactive
same,outcome,[7],inactive
Nc1ccn([C@@H]2CS[C@H](CO)O2)c(=O)n1,outcome,[6],inactive
same,outcome,[7],inactive
Nc1nc2[nH]cc(CCc3ccc(C(=O)N[C@@H](CCC(=O)O)C(=O)O)cc3)c2c(=O)[nH]1,outcome,[6],inactive
same,outcome,[7],inactive
CCCCCN(C)CCC(O)(P(=O)(O)O)P(=O)(O)O,max response,[8],17.4% (inactive) and 7.96% (inactive)
same,outcome,[5],inactive
same,outcome,[6],inactive
CCN(CC)C(C)CN1c2ccccc2Sc2ccccc21 (stereo unspecified),outcome,[9],inactive
CN(C)c1ccc2nc3ccc(=[N+](C)C)cc-3sc2c1,outcome,[9],inactive
same,outcome,[14],inactive
CCCOC(=O)c1cncn1C(C)c1ccccc1 (stereo unspecified),outcome,[9],inactive
CC(=O)N(CC(O)CO)c1c(I)c(C(=O)NCC(O)CO)c(I)c(C(=O)NCC(O)CO)c1I (stereo unspecified),outcome,[9],inactive
same,outcome,[14],inactive
CCC(C(=O)OCCN(CC)CC)c1ccccc1 (stereo unspecified),outcome,[9],inactive
same,outcome,[14],inactive
CC(=O)OC(C)C[N+](C)(C)C (stereo unspecified),outcome,[9],inactive
O=C(Nc1ccc(Cl)c(Cl)c1)C1CC1,outcome,[9],inactive
same,outcome,[14],inactive
O=C(/C=C/c1ccccc1)OCc1ccccc1,outcome,[9],inactive
same,outcome,[14],inactive
